# What was measured:
# Test in all cases: PBM binding z-score (relative to random genomic background probes); higher = stronger binding; sequences stand for … in GC…GCGATTGACAGCGTAGAATGAAGG
# [1] = test system: PPARg:RXRa DBDmut IVT, anti-RXR (DBD mutation: RXRa K156A/R161A, NR concentration 270 nM, RXRa partner concentration 90 nM)
# Summary of the method: (§1)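 Binding z-scores were set against random background probes. The data came from custom Agilent 4×180K protein-binding microarrays carrying double-stranded probes with 34-nt variable regions, incubated 1 h with ligand-free nuclear receptor dimers. Partner-specific antibodies detected binding, and scanned fluorescence was regression-normalized.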
# [2] = test system: PPARg:RXRa IVT, anti-PPARg (NR concentration 270 nM, RXRa partner concentration 90 nM)
# Summary of the method: as §1
# [3] = test system: PPARg DBDmut:RXRa IVT, anti-PPARg (DBD mutation: PPARg1 K132A/R137A, NR concentration 270 nM, RXRa partner concentration 90 nM)
# Summary of the method: as §1
# [4] = test system: PPARg DBDmut IVT, anti-PPARg (DBD mutation: PPARg1 K132A/R137A, NR concentration 270 nM)
# Summary of the method: as §1
# [5] = test system: PPARg homodimer (NR concentration 180 nM)
# Summary of the method: as §1
# [6] = test system: PXR:RXRa (NR concentration 270 nM, RXRa partner concentration 90 nM)
# Summary of the method: as §1
# [7] = test system: PXR homodimer (NR concentration 270 nM)
# Summary of the method: as §1
# [8] = test system: RARa:RXR (NR concentration 270 nM, RXRa partner concentration 90 nM)
# Summary of the method: as §1
# [9] = test system: RARa homodimer (NR concentration 270 nM)
# Summary of the method: as §1
# [10] = test system: RARb:RXRa (NR concentration 270 nM, RXRa partner concentration 90 nM)
# Summary of the method: as §1
# [11] = test system: RARb homodimer (NR concentration 270 nM)
# Summary of the method: as §1
# [12] = test system: RARg:RXRa (NR concentration 270 nM, RXRa partner concentration 90 nM)
# Summary of the method: as §1
# [13] = test system: RARg homodimer (NR concentration 270 nM)
# Summary of the method: as §1
# [14] = test system: RXRa DBDmut IVT, anti-RXR (DBD mutation: RXRa K156A/R161A, NR concentration 90 nM)
# Summary of the method: as §1
# [15] = test system: RXRa homodimer (NR concentration 180 nM)
# Summary of the method: as §1
# [16] = test system: THRa:RXRa (NR concentration 90 nM, RXRa partner concentration 90 nM)
# Summary of the method: as §1
# [17] = test system: THRa homodimer (NR concentration 90 nM)
# Summary of the method: as §1
# [18] = test system: VDR homodimer (NR concentration 270 nM)
# Summary of the method: as §1
Sequence,PBM binding z-score [1],PBM binding z-score [2],PBM binding z-score [3],PBM binding z-score [4],PBM binding z-score [5],PBM binding z-score [6],PBM binding z-score [7],PBM binding z-score [8],PBM binding z-score [9],PBM binding z-score [10],PBM binding z-score [11],PBM binding z-score [12],PBM binding z-score [13],PBM binding z-score [14],PBM binding z-score [15],PBM binding z-score [16],PBM binding z-score [17],PBM binding z-score [18]
GCTAGTTGGTCAGTAAAAGGTTACACACCGGTCG,0.66,1.05,-0.658,-0.197,1.27,1.42,0.164,1.98,0.524,2,2.7,2.11,1.34,0.00211,1.59,1.42,0.424,0.234
CTAACTAGGTCATTGACAGGACAGTGAATAGTAA,8.21,8.94,4,4.56,0.99,1.52,0.32,2.14,0.687,3.66,2.61,4.49,4.43,2.41,2.33,2.85,0.816,1.14
AGTCAAAGTTCAGGACGATGTAACGTAAAGCACG,-0.314,1.19,0.674,0.961,2.13,2.22,1.24,1.78,0.666,4.17,2.88,3.94,4.82,2.83,2.53,1.92,0.0967,1.75
TCTAGTTGGTCAATGGTCACACACTCGAAATGCG,2.15,2.54,0.677,1.19,1.32,0.698,-0.0663,0.893,0.846,1.62,1.54,1.02,1.31,1.16,0.996,0.262,0.437,0.178
TCATATAGGTAATACAGCTGAAAGTCGGCATCTA,4.01,1.94,0.896,1.18,1.1,0.684,-0.0774,0.947,0.987,0.188,-0.493,0.294,0.383,1.69,0.684,-0.0502,-0.127,-0.525
ACAGACAGGTGAGTTAAGGTAACTCAGCTGGACG,0.272,0.601,0.0974,0.513,0.279,0.151,-0.384,1.29,-0.525,0.48,-0.0673,0.439,0.59,-0.352,0.374,4.35,1.8,-0.547
TCTTTTAGTTGATTAGGGCAACCGAAACAGCGGA,2.25,2.54,2.77,2.73,1.2,0.77,0.929,0.951,1.25,1.79,1.02,1.27,1.12,1.2,0.836,1.07,0.745,0.435
AGAATGAGGTTACCAAAGATCAGGGCAACGCTTG,3.79,3.77,0.564,0.291,0.848,1.81,-0.116,2.47,-0.187,2.43,1.97,2.24,1.97,1.14,2.77,3.16,1.2,0.728
AGAATGAGGTTATACGTACATCAGGGAAGAAAGT,2.47,2.41,1.28,1.19,0.736,1.28,0.643,1.82,0.483,1.5,0.803,1.95,1.32,1.73,2.32,2.13,0.372,1.22
ATATGGAGGTTATCGGGTCATTCAGTTTGCGCAT,4.66,4.91,1.95,1.8,2.89,4.61,8.4,4.75,1.62,3.26,3.56,4.27,3.28,2.19,4.9,3.71,3,4.69
ACTATTAGTTGACTTAGTGCAACCGATACGACGC,0.167,0.382,0.85,0.707,0.732,0.283,0.128,0.123,0.689,0.309,0.207,0.552,0.65,0.565,0.369,0.0819,-0.158,0.241
CGACCGAGGGCATGAGTTGATAGCAAATGCCGAT,0.432,0.376,-0.421,-0.612,0.0239,0.48,-0.327,0.539,-0.74,2.11,0.812,1.35,1.89,1.81,0.547,1.01,-0.126,1.48
TCTATTAGATGATTAGGGCAACCGAAACAGCGGA,2.02,1.09,0.897,0.561,0.156,0.4,-0.123,0.416,0.326,0.703,0.19,0.609,0.575,1.02,0.432,0.35,-0.055,0.272
CCGACTGGGGCAGAAAGGTTACCTTACCATCCGG,1.43,1.85,-1.35,-1.29,0.0892,0.658,-0.611,1.48,-0.873,1.5,1.97,1.25,0.987,-0.233,1.28,1.39,0.772,-0.247
AGTCAAAGTTCATTTAGGTAACGTAAGATATGCT,0.638,3.21,1.36,1.51,2.39,5.45,8.27,3.63,1.4,4.66,3.77,5.03,5.39,4.96,4.35,3.29,1.03,5.45
GATACAGGGTCAAGGCAAGAGTACGCGTATTGAT,2.89,4.14,1.59,0.74,2.69,3.78,0.428,4.61,1.12,4.62,3.45,5.5,5.14,2.63,6.28,3.72,1.16,2.31

# Reference: the supplement of paper PMC6555819
